In PubChem BioAssay (Tox21):
Where “and” joins values, the source holds several entries; their conditions need not be identical. Equal entries are not always repeated. Inconclusive results are not listed. A call without a number means that no potency is given here. Some structures have more than one record in an assay (separate samples or runs), and their calls can disagree. Calls of active or inactive are those of the source. Calls come from the whole dose curve; as a rule, active = well fitted activation curve with a large enough effect in the repeat runs; inconclusive = weak or mixed curves, or effect the other way; inactive = no such curve, though single readings can be large or run the other way.

What follows are compounds tested against Estrogen receptor (Homo sapiens) (UniProt P03372) (assay: qHTS assay to identify small molecule agonists of the estrogen receptor alpha (ER-alpha) signaling pathway using the BG1 cell line (AID 743079; note: nearly all actives have a fitted effect of over 20% in size)). Conditions: BG1Luc4E2 cells, ERE-luciferase agonist, 22 h; activation: at 70.3 µM (top of the series) unless noted.
Sequence of Estrogen receptor (Homo sapiens) (P03372 whole entry, looked up): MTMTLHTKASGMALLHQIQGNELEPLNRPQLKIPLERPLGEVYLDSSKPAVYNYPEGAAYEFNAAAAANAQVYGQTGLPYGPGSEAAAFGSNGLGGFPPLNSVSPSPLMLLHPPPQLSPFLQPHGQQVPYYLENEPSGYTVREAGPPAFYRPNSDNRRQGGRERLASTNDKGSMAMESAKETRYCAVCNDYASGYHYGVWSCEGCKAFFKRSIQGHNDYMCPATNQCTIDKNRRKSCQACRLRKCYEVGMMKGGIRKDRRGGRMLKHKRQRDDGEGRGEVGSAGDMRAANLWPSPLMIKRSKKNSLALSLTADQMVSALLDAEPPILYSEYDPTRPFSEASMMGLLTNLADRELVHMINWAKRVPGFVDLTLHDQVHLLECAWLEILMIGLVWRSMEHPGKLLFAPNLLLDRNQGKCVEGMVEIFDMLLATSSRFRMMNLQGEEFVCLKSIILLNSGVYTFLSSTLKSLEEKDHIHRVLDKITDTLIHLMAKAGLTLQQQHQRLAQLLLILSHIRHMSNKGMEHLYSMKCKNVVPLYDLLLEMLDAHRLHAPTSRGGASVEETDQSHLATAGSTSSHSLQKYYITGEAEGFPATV
Potency is the fitted concentration of half-maximal effect.

**Q.** `CN(C)c1nc(=O)n(C2CCCCC2)c(=O)n1C` was tested. Which Potency did it give?
**A.** inactive

**Q.** With `Clc1ccc(C(Cl)(Cl)Cl)cc1` as the compound, how does the Potency read?
**A.** inactive and 30.6 µM (active)

**Q.** Which Potency does the source give for `CCOP(=S)(OCC)SCn1c(=O)oc2cc(Cl)ccc21` here?
**A.** inactive

**Q.** Which Potency does the source give for `COc1ccc(O)c(C(C)(C)C)c1` here?
**A.** inactive

**Q.** For `CC1=C(C(=O)Nc2ccccc2)SCCO1`, which Potency is on record?
**A.** 31.1 µM (active) and 27.3 µM (active)

**Q.** `CCCCOCCOC(C)=O` was tested. Which Potency did it give?
**A.** inactive

**Q.** For `CNC(=O)Oc1cccc2c1OC(C)(C)C2`, which Potency is on record?
**A.** inactive and 24.3 µM (active)

**Q.** `O=NN(c1ccccc1)c1ccccc1` was tested. Which Potency did it give?
**A.** 47.4 µM (active)

**Q.** With `O=C(O)CF` as the compound, how does the Potency read?
**A.** inactive

**Q.** With `CCOP(=S)(OCC)SCSC(C)(C)C` as the compound, how does the Potency read?
**A.** inactive

**Q.** How did the Potency turn out when `CCOS(=O)(=O)OCC` was run?
**A.** inactive

**Q.** With `ClC(Cl)=C(Cl)C(Cl)=C(Cl)Cl` as the compound, how does the Potency read?
**A.** inactive

**Q.** Which Potency does the source give for `CC1(C)Cc2cccc(O)c2O1` here?
**A.** inactive

**Q.** With `CC(C)COC(=O)c1ccccc1C(=O)OCC(C)C` as the compound, how does the Potency read?
**A.** 21.7 µM (active)

**Q.** `N#Cc1cccnc1` was tested. Which Potency did it give?
**A.** inactive

**Q.** `ClC(Cl)(Cl)c1ccccc1` was tested. Which Potency did it give?
**A.** inactive

**Q.** `CCCCOCC1CO1` (configuration not stated) was tested. Which Potency did it give?
**A.** inactive

**Q.** With `CCCCCCCCCCCCCl` as the compound, how does the Potency read?
**A.** 30.2 µM (active) and inactive

**Q.** How did the Potency turn out when `CCC1(c2ccc(N)cc2)CCC(=O)NC1=O` (configuration not stated) was run?
**A.** inactive

**Q.** With `C=C(C)C#N` as the compound, how does the Potency read?
**A.** inactive

**Q.** How did the Potency turn out when `Cc1cccc(N=Nc2ccc(N(C)C)cc2)c1` was run?
**A.** 139 nM (active) and 864 nM (active)

**Q.** `O=NN1CCOCC1` was tested. Which Potency did it give?
**A.** inactive

**Q.** Which Potency does the source give for `c1ccc2c(c1)Nc1ccccc1S2` here?
**A.** 26.6 µM (active) and 38.6 µM (active)

**Q.** Which Potency does the source give for `CC[n+]1c(-c2ccccc2)c2cc(N)ccc2c2ccc(N)cc21` here?
**A.** inactive

**Q.** `COc1ccc(C=O)cc1OC` was tested. Which Potency did it give?
**A.** inactive and 6.86 µM (active)

**Q.** How did the Potency turn out when `CC(C)Nc1nc(Cl)nc(NC(C)C)n1` was run?
**A.** inactive

**Q.** Which Potency does the source give for `O=[N+]([O-])/N=C1\NCCN1Cc1ccc(Cl)nc1` here?
**A.** inactive

**Q.** `CCOC(=O)c1ccccc1N` was tested. Which Potency did it give?
**A.** inactive

**Q.** `CN(C)P(=O)(N(C)C)N(C)C` was tested. Which Potency did it give?
**A.** inactive

**Q.** With `CCCCOC(=O)COC(=O)c1ccccc1C(=O)OCCCC` as the compound, how does the Potency read?
**A.** inactive

**Q.** Which Potency does the source give for `CC(C)=CC1C(C(=O)OCc2cccc(Oc3ccccc3)c2)C1(C)C` (configuration not stated) here?
**A.** inactive

**Q.** `Clc1cccc(C(Cl)(Cl)Cl)n1` was tested. Which Potency did it give?
**A.** inactive

**Q.** How did the Potency turn out when `CSc1nc(NC(C)C)nc(NC(C)C)n1` was run?
**A.** inactive

**Q.** Which Potency does the source give for `CNC(=O)CSP(=S)(OC)OC` here?
**A.** inactive

**Q.** How did the Potency turn out when `OC(c1ccc(Cl)cc1)(c1cncnc1)c1ccccc1Cl` (configuration not stated) was run?
**A.** 9.69 µM (active)

**Q.** How did the Potency turn out when `CCC/C=N/O` was run?
**A.** inactive

**Q.** How did the Potency turn out when `C[C@]12CCC(=O)C=C1CC[C@@H]1[C@@H]2CC[C@@]2(C)[C@H]1CC[C@]2(C)O` was run?
**A.** 376 nM (active) and 106 nM (active) and 179 nM (active)
